Screening data deposited in PubChem by several laboratories.
HMGR II inh: inhibitors of E. faecalis class II HMGR, primary screen, biochemical, Enterococcus faecalis | purified E. faecalis HMGR, NADPH absorbance 340 nm kinetic | inhibition, % at 10 µM | actives 0.41% (n = 190,000);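 active = inhibition above a set limit, the median over all tested compounds plus 3 SD, cut at about 9.5% in these data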;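 note: enzyme runs in reverse so mevalonate oxidation gives rising NADPH absorbance; 0% = complete reaction with DMSO and 100% = background rate lacking mevalonate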
p47phox inh: p47phox/p22phox peptide binding inhibitors, primary screen, biochemical, uHTS, NADPH oxidase regulatory subunit; Neutrophil cytosol factor 1 (Homo sapiens), P14598; fluorescence polarization, 2 h; inhibition, % at 24.7 µM; actives 0.53% (n = 220,000); AID 1274, 2008;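 active = inhibition above about 30%, limit read from the data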;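 note: 0% = p47phox with labelled peptide and 100% = labelled peptide alone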
Target sequence (P14598 whole entry, looked up): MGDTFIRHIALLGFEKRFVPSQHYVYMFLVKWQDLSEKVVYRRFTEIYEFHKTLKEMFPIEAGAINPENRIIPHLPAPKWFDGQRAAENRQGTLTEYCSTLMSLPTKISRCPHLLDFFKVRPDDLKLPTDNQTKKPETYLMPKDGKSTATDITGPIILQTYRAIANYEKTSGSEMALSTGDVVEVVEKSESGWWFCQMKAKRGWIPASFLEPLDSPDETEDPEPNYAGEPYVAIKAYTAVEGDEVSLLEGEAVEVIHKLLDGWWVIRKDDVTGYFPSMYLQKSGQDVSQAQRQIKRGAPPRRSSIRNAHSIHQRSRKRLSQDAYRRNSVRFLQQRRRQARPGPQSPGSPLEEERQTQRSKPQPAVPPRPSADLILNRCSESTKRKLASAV
Autophagy mod: autophagy modulators in MEF cells, primary screen, imaging, high-content, MEF GFP-LC3 | MEF GFP-LC3 puncta imaging; test concentration mostly 10 µM | calls only at 10 µM (by protocol) | actives 0.98% (n = 190,000);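 active = percentage of spot-positive cells more than 3 SD above its plate mean, without a fluorescence outlier flag or 80% toxicity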;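 note: spot-positive cell cutoff set from DMSO-treated cells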
Ins promoter up: insulin promoter activators in MIN6 cells, imaging, high-content screening, mouse beta cells; MIN6 insulin promoter-GFP reporter; stronger effect = higher value; z-score at 5 µM; actives 0.3% (n = 190,000); AID 1625, 2009;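 active = z-score above 3 at 5 µM with at least 500 cells counted in the well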
Redox H2O2 prof: compounds producing H2O2 with reducing agent – biochemical, NIH compound library profiling, artefact control for MLSCN library redox annotation, primary screen; DTT-dependent redox cycling H2O2, phenol red/HRP absorbance; 100% = 100 µM peroxide control, 0% = buffer; AID 878, 2007; actives 0.03% (n = 200,000); activation, % at 10 µM;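 active = activation of at least 50% relative to the plate's high and low controls in the primary single-dose screen; inactive = activation below 50%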;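 note: compound incubated with DTT at 0.8 mM final as the reducing agent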
Arbovirus anti: antivirals against arbovirus infection, primary screen, cell-based, full library, 10K replicate subset. arbovirus infection cell-based antiviral screen. inhibition, % at 10 µM. actives 0.37% (n = 200,000); in the data active = inhibition above about 30%
* hit, by the source's call; i = inactive; . = not tested or not shown; + = active, no number. This is a sample that favours compounds with a hit; in the whole collection about 2.2% have one here.

SMILES	HMGR II inh	p47phox inh	Autophagy mod	Ins promoter up	Redox H2O2 prof	Arbovirus anti
CN(C)c1ccc2nc3ccc(=[N+](C)C)cc-3sc2c1	0	+	i	-1.9	3	-19
N#Cc1c(N)n(CCc2ccc(F)cc2)c2nc3ccccc3nc12	1	-34	i	-0.08	1	9
O=[N+]([O-])c1cc(-c2nnc(-c3ccccc3)o2)ccc1Oc1ccc(Cl)cc1	3	-1	i	0.07	1	-13
Cc1cccc(Oc2nccc(C(F)(F)F)c2C(=O)Nc2ccc(F)cc2F)c1	.	-23	.	3.6*	.	.
COCCn1c(=N)c(C(=O)NCc2ccco2)cc2c(=O)n3cc(C)ccc3nc21	17*	-5	i	-0.06	1	1
O=c1oc2ccccc2n1CCCCCn1c(=O)oc2ccccc21	-4	3	i	0.08	3	0
CCCCOc1ccc(C(=O)NCc2ccccn2)cc1	1	38*	i	-0.18	0	-4
Nc1nccc(-c2cc(-c3ccc(Cl)cc3Cl)no2)n1	.	14	.	0.14	.	.
CCCCOC(=O)Cn1c2ccc(OC)cc2c2nc3ccccc3nc21	1	22	+	0.44	0	-30
CCCC1=Nc2cc(C(=O)NCCCOCC)ccc2Sc2ccccc21	1	-10	i	-1.1	-4	-14
Cc1c(Cl)c(-c2n[nH]c(=S)n2-c2ccc(F)cc2)nn1C	11*	0	i	0.61	2	8
CC1CCCC(NC(=O)CSc2ccc(F)cc2)C1C (centres undefined)	-2	3	i	0.94	0	14
O=C(CCCN1Cc2ccccc2C1)c1ccc(F)cc1	-4	-9	i	0.04	1	-3
COC(=O)CSc1nc2ccc(NC(=O)c3ccccc3C(=O)N3CCOCC3)cc2s1	-11	3	i	0.56	0	-5
CCCCN(C(=O)c1cc2ccccc2o1)c1c(N)n(CCC)c(=O)[nH]c1=O	-10	-9	i	-0.07	0	0
O=S(=O)(Nc1ccc(-n2cccc2)cc1)c1ccc(Cl)cc1Cl	-6	-46	i	-0.32	2	-44
CCCc1cc(-n2ccnc2)n2c(nc3ccccc32)c1C#N	0	-35	i	5.5*	-4	-15
CN(C)CCCNc1cc(C(C)(C)C)nc2c(-c3ccc(Cl)cc3)cnn12	.	65*	.	-0.29	.	.
CC1(C)CNc2cc([N+](=O)[O-])ccc2S1	2	-3	i	0.27	-2	10
Cc1ccc(C(=O)N2CCN(c3ccccn3)CC2)cc1[N+](=O)[O-]	10*	4	i	-0.03	-3	-1
CCc1ccc2nc(NC(=O)c3ccc(N4C(=O)CCC4=O)cc3)sc2c1	.	-15	.	-0.21	.	.
COc1cc(-c2[nH]ncc2CN(C)Cc2cc(C)[nH]n2)cc(OC)c1OC	0	36*	i	0.63	0	-2
CCOc1ccc(CCNC(=O)C(CCC(N)=O)NC(=O)OCc2ccccc2)cc1OCC (centres undefined)	-1	-17	i	1	-1	3
CCOC(=O)C1CCN(S(=O)(=O)c2c(C)n[nH]c2C)CC1	3	-6	i	0.23	-1	1
Cc1cc(C)cc(-n2c(=O)c3sccc3n(CC(=O)NCc3ccco3)c2=O)c1	-6	-9	i	4.6*	2	5
SMILES	HMGR II inh	p47phox inh	Autophagy mod	Ins promoter up	Redox H2O2 prof	Arbovirus anti
CCn1nc(C(=O)Nc2nc3ccc(C)cc3s2)c2ccccc2c1=O	-1	-3	+	-0.14	0	1
COc1cc2[nH]c(Cl)c([N+](=O)[O-])c2cc1OC	.	-5	.	0	.	.
N#C/C(=C\c1cn(CCOc2ccccc2)c2ccccc12)C(=O)NCc1cccs1	-4	-1	i	-0.3	0	-12
O=C(CSc1ncccc1C(=O)O)NC1CCCCCCC1	.	-2	.	-0.09	.	.
Cc1cccc(S(=O)(=O)Nc2ccc(C)c3c2OC(C)(C)C3)c1	2	-6	+	-0.82	0	4
COc1ccc(Oc2nc(OC)cc(OC)n2)cc1	-1	-3	i	0.99	-2	0
COc1ccc(/C=C/CN2CCCC(C(=O)c3ccc(OC)c(F)c3)C2)cc1 (centres undefined)	2	-20	i	-0.94	-2	11
c1ccc(CN2CCC(Nc3nc(-c4cccs4)nc4ccccc34)CC2)cc1	-2	-30	+	-2.5	-2	-35
CCOc1ccc(Cn2c3ccc(OC)cc3c3nc4ccccc4nc32)cc1	-7	44*	+	0	0	-38
N#CC(C#N)=Cc1cc2ccccc2nc1N1CCOCC1	14*	-6	i	.	0	4
Cc1ccccc1CN(C)CC(=O)NC(C)CCc1ccccc1 (centres undefined)	.	-11	+	0.11	0	-16
O=C1C(Br)=Cc2cccc3cccc1c23	.	31*	.	0.67	.	.
CSc1ccc(CN2CCN(C(C)C)C(CCO)C2)cc1 (centres undefined)	-1	9	i	0.36	-1	-1
Cc1ccc(O)c(-c2cc(C(F)(F)C(F)F)[nH]n2)c1	0	-6	i	-0.37	0	34*
O=C(CSCc1ccc(F)cc1)NCc1ccco1	3	-12	i	0.74	-18	-1
CCOC(=O)Cn1c(C)cc(=O)c2cccc(C)c21	12*	5	i	0.65	0	-3
COc1ccc(/C=N/NC(=O)COc2ccccc2-c2ccccc2)cc1	0	-14	i	0.91	2	-32
O=C(C1CCN(S(=O)(=O)c2cccs2)CC1)N1CCN(Cc2ccccc2)CC1	-4	-11	i	-0.33	-2	3
